# From PubChem BioAssay
# An excerpt weighted towards active compounds, which were near 12% of everything screened.
# JMJD2A Tudor = blocks the human JMJD2A Tudor domain. O75164. AlphaScreen JMJD2A-Tudor / H3K4me3 peptide binding. Potency, µM (highest dose often 114 µM), without a hit: at the highest dose activity change, negative = inhibition, most hits filed as inhibitors. actives 4.4% (n = 390,000); also: % is scaled to controls: 0 for no effect and ±100 for the full control effect; nearly all actives have a fitted effect of over 50% in size
# G9a block = inhibitors of human histone lysine methyltransferase G9a | Q96KQ7 | G9a H3K9 monomethylation, AlphaScreen, 2 h | Potency, µM (series often up to 102 µM), for the others: at the highest dose activity, negative = inhibition, usual class: inhibitors | actives 8.8% (n = 350,000) | AID 504332; also: % is scaled to controls: 0 for no effect and ±100 for the full control effect; nearly all actives have a fitted effect of over 75% in size
#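 Signal arises when biotinylated H3K9 peptide, once monomethylated, bridges streptavidin donor and antibody-captured acceptor beads. Enzyme at 20 nM was preincubated 15 min with test compounds; peptide 500 nM and SAM 20 uM then reacted for 2 h.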
# L3MBTL1 inh = blocks human L3MBTL1; Q9Y468; actives 0.66% (n = 230,000); Potency, µM (top dose mostly 57.1 µM), without a hit: at the highest dose activity, negative = inhibition, usual class: inhibitors; AID 485360; AlphaScreen L3MBTL1–H3K9me1 peptide binding; also: % is scaled to controls: 0 for no effect and ±100 for the full control effect; nearly all actives have a fitted effect of over 60% in size
# Target sequence (Q9Y468 whole entry, looked up): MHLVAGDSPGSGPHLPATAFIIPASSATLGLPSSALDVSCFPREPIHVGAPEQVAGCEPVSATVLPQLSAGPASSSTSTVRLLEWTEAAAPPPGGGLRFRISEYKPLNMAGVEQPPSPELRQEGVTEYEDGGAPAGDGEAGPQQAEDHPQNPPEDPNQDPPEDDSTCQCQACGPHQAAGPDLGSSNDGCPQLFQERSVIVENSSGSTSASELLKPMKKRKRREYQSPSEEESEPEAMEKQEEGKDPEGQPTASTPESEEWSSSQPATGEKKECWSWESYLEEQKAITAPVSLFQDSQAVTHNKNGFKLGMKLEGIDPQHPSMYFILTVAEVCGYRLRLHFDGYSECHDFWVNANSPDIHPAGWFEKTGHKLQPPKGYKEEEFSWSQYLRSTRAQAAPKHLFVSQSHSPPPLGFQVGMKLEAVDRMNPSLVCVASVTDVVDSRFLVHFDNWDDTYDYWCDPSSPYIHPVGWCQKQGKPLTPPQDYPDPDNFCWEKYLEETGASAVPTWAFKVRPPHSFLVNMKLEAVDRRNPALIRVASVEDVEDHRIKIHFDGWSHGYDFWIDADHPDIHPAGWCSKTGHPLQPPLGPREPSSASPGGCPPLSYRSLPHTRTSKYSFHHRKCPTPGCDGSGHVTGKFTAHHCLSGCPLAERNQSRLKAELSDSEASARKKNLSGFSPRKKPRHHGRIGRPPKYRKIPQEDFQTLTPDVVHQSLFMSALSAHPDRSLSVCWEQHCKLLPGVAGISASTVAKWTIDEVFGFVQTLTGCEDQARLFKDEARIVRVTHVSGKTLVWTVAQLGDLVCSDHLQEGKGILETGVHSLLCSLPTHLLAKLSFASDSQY
#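 AlphaScreen assay: L3MBTL1 (50 nM final) was preincubated 30 min at room temperature with biotinylated H3(1-15)K9me1 peptide (75 nM final), then 30 min with library compounds; streptavidin donor and nickel chelate acceptor beads (10 ug/mL final) added, 30 min dark.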
# Sfp inh = inhibitors of Bacillus subtilis Sfp phosphopantetheinyl transferase; Q9F4F7; Biochemical Sfp PPTase activity, qHTS; Potency, µM, without a hit: largest response in the series, negative = inhibition, hits mostly inhibitors; actives 3.5% (n = 310,000); AID 1490;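 also: the enzyme is Sfp with the accession as filed and its product quenches rhodamine fluorescence; 0% = enzyme reaction without inhibitor and -100% = no enzyme wells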
#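 Fluorescence-quenching assay: 15 nM Sfp-PPTase preincubated 15 min at room temperature with compound, then 5 uM rhodamine-CoA and 12.5 uM BHQ-2-labelled YbbR peptide added. Fluorescence (ex 525/em 598 nm) read at start and after 30 min; difference gives rate.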
# HP1b binding inh = inhibitors of HP1-beta chromodomain binding to methylated histone tails; P83916; AlphaScreen HP1-beta / biotin-H3K9me3 peptide binding; Potency, µM (top dose mostly 114 µM), inactives show top-dose activity change, negative = inhibition, usual class: inhibitors; actives 0.56% (n = 390,000); also: nearly all actives have a fitted effect of over 70% in size
#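 AlphaScreen: HP1-beta (50 nM) preformed 30 min with biotin-H3(1-18)K9me3 peptide (50 nM) in PBS pH 7.4, 0.01% Tween-20. Compound added for 30 min at RT, then streptavidin donor/nickel chelate acceptor beads (10 ug/mL) for 30 min.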
# BAZ2B block = blocks human BAZ2B; actives 4.4% (n = 360,000); Potency, µM (top dose mostly 114 µM), without a hit: at the highest dose activity change, negative = inhibition, most hits filed as inhibitors; AlphaScreen BAZ2B-H3K14Ac peptide displacement; Q9UIF8; AID 504333; also: % is scaled to controls: 0 for no effect and ±100 for the full control effect; nearly all actives have a fitted effect of over 60% in size
#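 AlphaScreen displacement of biotin-H3(5-23)K14Ac peptide (50 nM final) from BAZ2B (50 nM final) in PBS pH 7.4, 0.01% Tween-20; complex preformed 30 min RT, then compounds (top 110 uM) 30 min RT, beads 20 min dark.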
# * = called active by the depositor; ? = inconclusive; nt = no result shown; [ ] = remark or other dose. Calls follow the shape of the dose curve; as a rule, active = well fitted curve in the direction sought with a large enough effect; inconclusive = small, poorly fitted or top-dose-only effect, or another doubt; inactive = no such curve, though single readings can be large; an effect the other way counts as inactive or inconclusive. Potency is read from the fitted curve at half-maximal effect.
SMILES,JMJD2A Tudor,G9a block,L3MBTL1 inh,Sfp inh,HP1b binding inh,BAZ2B block
Cc1c(O)ccoc1=O,28µM*,-122%[59 µM],10%,-20%,32%,-21%
Cc1ccc(S(=O)(=O)Nc2ccccc2)cc1[N+](=O)[O-],-22%,nt,nt,nt,24%,nt
CCNc1nc(C(=O)O)nc(N2CCOCC2)n1,0.79µM*,4µM*,-17%,79µM*,4%,8.9µM*
Cc1ccc(N2C(=O)SC(Cc3ccccc3)C2=O)cc1 (stereo not given),-16%,8.9µM*,5%,22µM*,?,-16%
O=C(Nc1ccc([N+](=O)[O-])cc1)c1cccc(S(=O)(=O)Nc2cccnc2)c1,-4%,?,nt,0%,28%,?
COc1ccc(CNC(=O)c2cc3ccccn3n2)cc1OC,-23%,2%[59 µM],nt,nt,22%,-2%
O=C(NCCOC(=O)c1ccccc1)c1ccccc1,2%,-4%[2.33 µM],3%,nt,48%,-3%
CCN(CC)C(=O)C1CCN(Cc2ccc(OCc3ccccc3)cc2)CC1,22µM*,10µM*,4%,-7%,?,?
COCC(C)NC(=O)Cn1c(SCc2ccccc2)nc2ccccc21 (stereo not given),-10%[57.1 µM],45µM*,nt,-8%,10%[57 µM],12%
CC(C)C(=O)Nc1nnc(S(=O)(=O)N(C)Cc2ccc(F)cc2)s1,5%,?,nt,nt,58%,2%
O=C(NNCc1ccc(O)cc1)c1ccccc1Cl,2%,?,nt,6%,23%,-18%
COc1ccc(-c2csc(N(CCCN(C)C)C(=O)c3ccc(C)cc3)n2)cc1,?,79µM*,-11%,3%,-8%,?
CC(/C=C1\SC(=S)N(NS(=O)(=O)c2ccc(C)cc2)C1=O)=C\c1ccccc1,56µM*,10µM*,-16%,-5%,-24%,35µM*
O=C(O)c1ccccc1NC(=S)NC(=O)c1cccc2ccccc12,-10%,50µM*,-1%,50µM*,-2%,?
COC(=O)c1ccc[n+](CC(=O)Nc2ccc(OC(F)F)cc2)c1,?,45µM*,2%,5%,?,-14%
CC(Sc1nncn1C)C(=O)Nc1ccc2ccccc2c1 (stereo not given),-16%,8.9µM*,-10%,nt,18%,7%
Cc1cccc(NC(=S)NNC(=O)COc2ccc(Cl)cc2Cl)c1,-19%,8.9µM*,-3%,?,5%,-7%
CCOC(=O)N1CCN(C(=O)CCCn2c(=S)[nH]c3ccc(Br)cc3c2=O)CC1,-13%,10µM*,nt,-2%,24%,-9%
COc1ccc(C(=O)C2C3C4COC(O4)C(=O)C3C3C=Cc4ccccc4N32)c(OC)c1 (stereo not given),nt,nt,nt,79µM*,nt,nt
CCOC(=O)c1[nH]c(C)c(/C(O)=C2\C(=O)C(=O)N(CCN(C)C)C2c2ccncc2)c1C (stereo not given),-12%,-49%[12.7 µM],nt,9%,22%,-9%
C/C(=N\Nc1ccccn1)c1ccc2c(c1)OCO2,-16%,8%,nt,8%,-7%,?
CCCCCN(C(=O)NC(=O)Nc1ccc(C)cc1)S(=O)(=O)c1ccccc1,-8%,2%[59 µM],0%,4%,54%,-8%
COc1ccc(C2/C(=C(\O)c3ccc4c(c3)OCCO4)C(=O)C(=O)N2Cc2ccco2)c(OC)c1 (stereo not given),?,?,-15%,-23%,-7%,?
O=c1c(Cc2ccc(F)cc2)c(O)ccn1CCCn1ccnc1,-20%,-16%,28%[11.4 µM],8%,25%,-19%
C[C@H](NC(=O)c1[nH]cnc1C(=O)Nc1ccccc1)c1ccccc1,-24%,-4%[0.501 µM],-8%,nt,27%,10%
SMILES,JMJD2A Tudor,G9a block,L3MBTL1 inh,Sfp inh,HP1b binding inh,BAZ2B block
CC(C)c1ccc(OCc2ccc(C(=O)N(C)C)o2)cc1,-17%,5%,nt,-7%,45%,?
FC(F)(F)c1ccccc1-c1cncnc1NCc1ccccc1,nt,9%[0.501 µM],nt,-2%,nt,nt
C[n+]1c(/C=C/c2ccc(O)cc2)ccc2ccccc21,-25%,18µM*,nt,-4%,?,-33%
CCn1ccnc1CNC(=O)c1ccc(OC2CCN(C(=O)COC)CC2)cc1,-9%,34%,nt,-13%,29%,-18%
Cc1ccc(N2C(=O)C(CC(=O)Nc3cccc(F)c3)N(CCc3ccccc3F)C2=O)cc1 (stereo not given),-6%,34%[59 µM],nt,nt,30%,-38%
Cc1ccc(S(=O)(=O)CCC(=O)Nc2nnc(-c3ccco3)o2)cc1,18µM*,25µM*,-12%,nt,28%,?
Cc1c(C(=O)N2CCC(C(=O)Nc3ccc(F)c(Cl)c3)CC2)sc2nc[nH]c(=O)c12,1%,12%[59 µM],nt,nt,29%[57 µM],9%
CN(C)c1nc(N)c(C(=O)Nc2cccnc2)nc1Cl,nt,nt,nt,-15%,nt,nt
COc1ccc(CCN2C(=O)NC(NC(C)=O)(C(F)(F)F)C2=O)cc1OC (stereo not given),0%,-9%[59 µM],9%,9%,48%,-5%
COc1ccccc1C(=O)NNC(=O)C(=O)NCc1ccccc1,?,28µM*,4%,11%,23%,-34%
CCCS(=O)(=O)c1nc(S(=O)(=O)c2ccc(C)cc2)c(NCc2ccc3c(c2)OCO3)s1,-5%,40µM*,21%,9%,14%,27%
COc1cccc(C=O)c1OCCCOc1cccc2cccnc12,-6%,nt,-5%,-6%,40%,-17%
CCN1/C(=C/C=C/c2sc3ccccc3[n+]2CC)Sc2ccccc21,-1%,?,28µM*,79µM*,26%,14µM*
OC[C@@H](O)C(O)[C@H](O)[C@H](O)CO (stereo not given in full),nt,nt,nt,12%,nt,nt
Cc1ccc(NC(=S)NCc2ccccc2)cc1[N+](=O)[O-],-20%,14%[59 µM],-11%,3%,16%,-38%
Oc1ccccc1Nc1nc(NCC2CCCO2)c2ccccc2n1 (stereo not given),-32%,50µM*,-5%,-12%,3%,?
CCOC(=O)/C=C/[C@H]1CCc2cccc(Cl)c2O1,29%,31%[2.33 µM],44%,nt,83%,156%
Cc1ccc(C(=O)NNC(=S)Nc2cccc3ccccc23)s1,-14%,35µM*,-5%,-2%,-18%,3%
CC(C)CC(C(=O)O)N1C(=O)C2C3C=CC(C2C1=O)C1C(=O)N(C(CC(C)C)C(=O)O)C(=O)C31 (stereo not given),-52%,nt,nt,18%,22%,-20%
COc1cc(/C=N/NC(=O)C(=O)NCC2CCCO2)ccc1O (stereo not given),-23%,11%[59 µM],1%,-3%,50%,10%
